Results published in PubChem BioAssay AID588342 (National Center for Advancing Translational Sciences (NCATS), 2011).
About 25,000 (6.9%) of roughly 360,000 compounds were called active. Roughly 9% stayed inconclusive and do not appear here. The sample holds actives, similar compounds and a random draw of the others, so the mix is not that of the screen. Values without a mark were called inactive. The call rests on the fitted dose curve; in most records, active means well fitted inhibition curve with a large enough effect; inconclusive means small, poorly fitted or top-dose-only effect; inactive means flat fitted curve, though single readings scatter.

Biological target: Luciferin 4-monooxygenase (Photinus pyralis) (UniProt P08659)
Assay: qHTS profiling assay for firefly luciferase inhibitor/activator using purifed enzyme and Km concentrations of substrates (counterscreen for miR-21 project); further: nearly all actives have a fitted effect of over 55% in size;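 on activity change, negative = inhibition: plate controls were vehicle for no effect and reference inhibitor for full effect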
Details: purified FLuc, luminescence inhibition; series mostly up to 57.5 µM; activity change, negative = inhibition: at the top concentration
Method in brief: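 Biochemical qHTS of compounds, final roughly 60 µM downward over six points, against 10 nM purified firefly luciferase using Km concentrations of substrates (10 uM D-luciferin, 10 uM ATP) in Tris acetate pH 7.5 buffer; luminescence output.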
Potency means the concentration at half of the fitted maximal effect.

Chain of Luciferin 4-monooxygenase (Photinus pyralis) (P08659 whole entry, looked up): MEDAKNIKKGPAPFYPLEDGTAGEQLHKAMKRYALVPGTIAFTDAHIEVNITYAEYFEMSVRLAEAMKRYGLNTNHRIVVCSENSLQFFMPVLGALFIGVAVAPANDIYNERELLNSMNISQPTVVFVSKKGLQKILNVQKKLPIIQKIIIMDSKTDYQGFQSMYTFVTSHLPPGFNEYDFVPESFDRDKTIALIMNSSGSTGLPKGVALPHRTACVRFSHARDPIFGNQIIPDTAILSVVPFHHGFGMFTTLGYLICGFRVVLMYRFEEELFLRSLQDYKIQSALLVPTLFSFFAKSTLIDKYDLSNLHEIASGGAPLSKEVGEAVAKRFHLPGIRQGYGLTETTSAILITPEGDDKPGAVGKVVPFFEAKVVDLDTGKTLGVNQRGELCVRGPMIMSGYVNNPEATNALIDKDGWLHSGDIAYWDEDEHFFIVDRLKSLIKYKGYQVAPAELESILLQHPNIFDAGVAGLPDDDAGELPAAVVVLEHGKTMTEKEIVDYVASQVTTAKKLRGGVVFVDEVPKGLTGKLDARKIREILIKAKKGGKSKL

Structure (SMILES) | activity change, negative = inhibition [%] | Potency
CCC(=O)N1CCc2cc(S(=O)(=O)NCCC(=O)Nc3cccc(C)c3C)ccc21 | -11.4 | –
O=C(O)C1=NN(c2c(F)c(F)cc(F)c2F)C(=O)CC1 | -0.487 | –
Cc1cccc(CSc2nnc(C)c(=O)n2N)c1 | 5.06 | –
Cc1cccc(C(=O)NCC(=O)OCC(=O)N(C)CC(=O)Nc2ccccc2Cl)c1 | 5.48 | –
O=C(CN1CCCCCC1)Nc1c(Cl)cc(Cl)cc1Cl | – | 15.1 µM (active)
COC(=O)c1cc(OC)c(OC)cc1NC(=O)CSc1ccc(C)cc1 | 0.552 | –
Cc1ccc(-c2nn(CCC(=O)Nc3ccc(Cl)c(Cl)c3)c(=O)c3ccccc23)cc1 | -11.4 | –
COC(=O)C(NS(=O)(=O)c1ccc(F)cc1)c1ccccc1 (stereo not given) | -0.463 | –
CC1CCN(C(=O)c2ccc3c(=O)n4c(nc3c2)CCCCC4)CC1 | – | inactive
O=C(Nc1cccc2cccnc12)c1cccc(N2C(=O)CCC2=O)c1 | – | 13.5 µM (active)
O=C(/C=C/c1ccccc1[N+](=O)[O-])OC1CCCCC1=O (stereo not given) | – | 15.1 µM (active)
Cn1cc(-c2ccccc2)cc(C#N)c1=O | 2.58 | –
COc1ccc(-c2nn(CC(=O)Nc3ccccc3F)c3c2cnc2ccc(F)cc23)cc1 | 5.92 | –
CC(C)(C)c1nc2ccccc2c(=O)n1N1C(=O)c2ccccc2C1=O | 3.69 | –
CC(=O)Nc1ccc(SC[C@H](Cc2ccccc2)N2CC[C@@H](C)CCC2=O)cc1 | 4.86 | –
Cc1ccccc1CNC(=O)Cn1c(C)c2cnn(-c3ccccc3)c(=O)c2c1C | 1.72 | –
Cc1cc(C(F)(F)F)nc(SCC(=O)Nc2nccs2)n1 | 6.31 | –
COc1ccc(C(F)(F)F)cc1NC(=O)c1sc2nc(-c3cccs3)ccc2c1N | -1.38 | –
CC(C)CNS(=O)(=O)c1ccc(C(=O)Nc2ccc3c(c2)OCO3)cc1 | 0.691 | –
COc1ccc(C(=O)N[C@H](C(=O)NCc2ccccc2)C(C)C)cc1 | 0.173 | –
O=C(OCC(=O)c1c[nH]c2ccccc12)c1cccc(O)c1 | – | 9.53 µM (active)
Cc1ccc(NC(=O)c2cc(S(=O)(=O)NCCC3=CCCCC3)ccc2F)cc1C | -8.28 | –
O=C(Nc1ccccc1-c1nc2ccccc2[nH]c1=O)c1cccs1 | -3.19 | –
CC1CC(C)CN(CCC(=O)Nc2ccc3c(c2)CCC3)C1 (stereo not given) | 2.31 | –
O=C(COC(=O)/C=C/c1ccc2c(c1)OCO2)NC1CCS(=O)(=O)C1 (stereo not given) | 4.04 | –
COc1ccc(-c2noc(C(C)NS(=O)(=O)c3ccc(NC(C)=O)cc3)n2)cc1 (stereo not given) | -1.43 | –
CCOc1cccc2sc(N3CCN(C(=O)C4CC4)CC3)nc12 | 5.64 | –

Structure (SMILES) | activity change, negative = inhibition [%] | Potency
COc1ccc(N2CCN(C(=O)CSc3nnc4ncccn34)CC2)cc1 | 2.29 | –
COc1ccc(CCNC(=O)CCc2c(C)nc3c(c(C)nn3-c3ccc(C)c(C)c3)c2C)c(OC)c1OC | -9.01 | –
O=C(Nc1ccccc1)Nc1ccccc1C(=O)NCc1ccco1 | – | 15.1 µM (active)
CCN1C(=O)c2ccccc2S(=O)c2ccc(C(=O)NCc3ccc(F)cc3)cc21 (stereo not given) | 1.08 | –
Cc1ccc(SCC(=O)Nc2ccc3c(c2)OCCO3)cc1 | – | 6.75 µM (active)
COc1ccc(C(C#N)Nc2ccccc2C)cc1 (stereo not given) | -19 | –
O=C(O)c1cccc(NC(=O)c2cc(-c3cccc(Cl)c3)nc3ccccc23)c1 | – | 16.9 µM (active)
Cc1cc(C)n(CC(=O)Nc2ccc([N+](=O)[O-])cc2)n1 | 0.707 | –
COc1cccc(CN2CCc3nc(SCC(=O)Nc4ccccc4)[nH]c(=O)c3C2)c1 | 2.41 | –
CC(C)c1ccc(C(=O)NCCCc2ccccc2)cc1 | – | 10.7 µM (active)
CN1CCc2ccccc2C1Cc1ccccc1NC(=O)c1sc2ccccc2c1Cl (stereo not given) | -3.51 | –
CC(=O)OCc1cc2cc(C)ccc2[nH]c1=O | 0.564 | –
Cc1c(CCOC(=O)CC23CC4CC(CC(C)(C4)C2)C3)sc[n+]1Cc1ccc([N+](=O)[O-])cc1 | 5.92 | –
C/C(=C\c1ccco1)C1Nc2cccc3cccc(c23)N1 | – | 10.7 µM (active)
Cc1ccc(SCCSc2ncccn2)cc1 | – | 1.69 µM (active)
CC(C)(C)c1ccc(C(=O)N2CCC(c3nc(-c4ccc(S(=O)(=O)N5CCCC5)cc4)no3)CC2)cc1 | -17 | –
CCN(CC)S(=O)(=O)c1ccc(-c2cn3ccc(C)cc3n2)cc1 | – | 2.39 µM (active)
CCOC(=O)C1=C(c2ccccc2)NC(=S)NC1c1ccc(Cl)cc1 (stereo not given) | 1.44 | –
Oc1ccc(-n2nnnc2SCc2c(F)cccc2Cl)cc1 | -3.56 | –
CC1CCCCC1NC(=O)NC(=O)COC(=O)C1=NN(c2ccccc2)C(=O)CC1 (stereo not given) | 5.26 | –
Cc1noc(/C=C/N(C)C)c1S(=O)(=O)N1CCCC(C(=O)Nc2cccc(F)c2)C1 (stereo not given) | -2.85 | –
Cc1ccc(-n2ncc(C(=O)N(C)Cc3ccccc3)c2-n2cccc2)cc1 | -10.4 | –
COc1cc(/C=N/NC(=O)c2cc(C)n(-c3ccc(F)cc3)c2C)cc(OC)c1O | – | 15.1 µM (active)
O=C(c1ccc(S(=O)(=O)c2ccccc2)cc1)N1CCCCCC1 | 4.38 | –
O=C(NCCCO)C(=O)Nc1c2c(nn1-c1ccc(F)cc1)CSC2 | -11.4 | –
FC(F)(F)C1CCCN(c2nsc3ccccc23)C1 (stereo not given) | – | 9.53 µM (active)
Cc1ccc(C(=O)c2c(NC(=O)c3ccncc3)sc3c2CCCC3)cc1 | 3.4 | –

Structure (SMILES) | activity change, negative = inhibition [%] | Potency
Cc1ccc(N2C(=O)C3N=NN(CC(=O)N4N=C(c5cccc6ccccc56)CC4c4ccccc4)C3C2=O)cc1 (stereo not given) | -0.523 | –
Cc1ccn2cc(-c3nonc3C)cc2c1 | – | 26.9 µM (active)
CC(=O)N1CCc2cc(S(=O)(=O)NC(Cc3ccccc3)C(=O)NCc3ccc(C)cc3)ccc21 (stereo not given) | -11.7 | –
Cc1ccc(-c2csc(NC(=O)C3=COCCO3)n2)cc1C | – | 6.75 µM (active)
CCOC(=O)Cc1ccc(NC(=O)Nc2c[nH]c(=O)[nH]c2=O)cc1 | -6.71 | –
CN1/C(=C\C=C2\N=C(c3ccc(F)cc3)OC2=O)C(C)(C)c2ccccc21 | -15.8 | –
Cc1ccc(-c2cnc(NCc3ccc(C(C)C)cc3)n2C)cc1 | -8.87 | –
CCn1c(SCC(=O)Nc2nccs2)nnc1-c1ccco1 | -1.53 | –
Cc1ccc(Cl)cc1N1CCN(C(=O)c2cccn3c(=O)c4cc(Cl)ccc4nc23)CC1 | -2.45 | –
COc1ccc(Cl)cc1NC(=O)c1cccc(N2C(=O)C3CC=CCC3C2=O)c1 (stereo not given) | 3.07 | –
Cc1cccc(NC(=O)c2cccnc2Cl)n1 | 2.18 | –
CCc1ccccc1OCC(=O)Nc1ccc2c(c1)OCCO2 | – | 10.7 µM (active)
COc1ccc(-c2nc3ccccc3c(=O)n2CCc2ccc(O)cc2)cc1 | – | 21.3 µM (active)
O=C(CNS(=O)(=O)c1ccc2ccccc2c1)Nc1ccc(F)c(F)c1F | -0.997 | –
CCN(CC)S(=O)(=O)c1ccc2c(c1)c(=O)c(C(=O)N1CCN(c3cccc(Cl)c3)CC1)cn2C | -3.84 | –
CCOc1ccc(C(=O)NCC(=O)N2CCCCCCC2)cc1OCC | 0.971 | –
Cn1nc(-c2ccccc2)c(-c2ccccc2)c(C(=O)Nc2ccc(S(N)(=O)=O)cc2)c1=O | -7.51 | –
O=C(CSc1ccccc1)Nc1nnc(/C=C/c2ccccc2)s1 | -1.44 | –
CC1(NC(=O)CCS(=O)(=O)c2ccc(Cl)cc2)CCS(=O)(=O)C1 (stereo not given) | 1.48 | –
COC(=O)c1cc(=O)n(-c2c(Cl)cc(C(F)(F)F)cc2Cl)[nH]1 | -0.736 | –
CC(C)(C)NS(=O)(=O)c1ccc(NC(=O)C2CCCO2)cc1 (stereo not given) | -1.57 | –
COc1ccc(Br)cc1CNC(=O)c1cc(=O)[nH]c2ccc(S(=O)(=O)N3CCCC3)cc12 | -0.37 | –
COC(=O)c1ccc(NC(=S)Nc2cccc(C)n2)cc1 | -0.516 | –
Cc1cccc(N2CCN(C(=O)c3ccc(Nc4nc5ccccc5n5nnnc45)cc3)CC2)c1C | -9.44 | –
COc1ccc(Cl)cc1C(=O)OCC(=O)NCc1cccs1 | -0.894 | –
Cc1cccc(NC(=O)CN2CCN(CC(=O)NCC3(N4CCCCC4)CCCCC3)CC2)c1C | 6.22 | –
O=C(Nc1ncc([N+](=O)[O-])s1)C1COc2ccccc2O1 (stereo not given) | – | 21.3 µM (active)

Structure (SMILES) | activity change, negative = inhibition [%] | Potency
CCOc1ccc(NC(=O)Cn2cc(C(=O)c3ccc(C)cc3)c(=O)c3cc4c(cc32)OCCO4)cc1 | -1.33 | –
COc1ccc(OC)c(Nc2nc3ccccc3n3cnnc23)c1 | -12.2 | –
Cc1csc(NC(=O)C2CCN(S(=O)(=O)c3ccccc3)CC2)n1 | -1.2 | –
O=C(NCC(=O)N(c1ccccc1)C(C(=O)NCC1CCCO1)c1ccccc1)c1cccs1 (stereo not given) | 1.75 | –
O=C(NCCCN1CCN(c2cccc(Cl)c2)CC1)c1nnc(Cc2ccc(F)cc2Cl)o1 | -10.2 | –
COc1ccc2c(c1)CCC/C2=N\OC(=O)c1ccccc1F | – | 12 µM (active)
COc1ccc2sc(-c3ccc(N(C)C)cc3)c(C#CCO)c2c1 | – | 8.49 µM (active)
CCOc1ccc(-c2cc3nc(C4CCN(C(=O)OC(C)(C)C)CC4)c(C(=O)Nc4ccc(C(=O)OC)cc4)cn3n2)cc1 | -8.05 | –
Cn1cc(CCC(=O)NCc2ccc3c(c2)OCO3)c2ccccc21 | -3.15 | –
Cc1occc1-c1nnc(SCC(=O)NC2CCCCC2)o1 | 0.886 | –
CCOc1ccc(NS(=O)(=O)c2ccc(Cl)c(C(=O)N(C)Cc3cccnc3)c2)cc1 | 4.21 | –
CSc1ccc(CCNC(=O)c2cnn(-c3ccccc3)c2-n2cccc2)cc1 | -14.2 | –
Cc1ccc(C(=O)Nc2ccn(C)n2)cc1 | 10.3 | –
O=C(CCNC(=O)c1ccc(Br)cc1)NCCCc1ccccc1 | -3.03 | –
CSCCNCc1cn(-c2ccc(F)cc2F)nc1-c1ccccc1C | 1.46 | –
O=C(CCS(=O)(=O)c1cc(Br)cc2c1N(C(=O)C1CC1)CC2)Nc1ccc(C(F)(F)F)cc1 | -0.598 | –
CC(C)(C)OC(=O)N/N=C/c1cn(-c2ccccc2)nc1-c1cccnc1 | -11.3 | –
Cc1ccc2nc(N3CCN(C(=O)c4ccco4)CC3)sc2c1 | – | 10.7 µM (active)
O=C(NC1CCCC1)c1cc(-c2ccccc2)on1 | – | 5.36 µM (active)
COc1ccc(CCNC(=O)c2cnc(Cl)c(Cl)c2)cc1 | -8.36 | –
Cc1ccccc1-n1nc(C)c2c1N=C1C(Cl)=CC(Cl)=CN1C2c1ccc(C(=O)O)cc1 (stereo not given) | -8.87 | –
CCNS(=O)(=O)c1ccc(NC(=O)CSc2nc(-c3ccco3)cc(C(F)(F)F)n2)cc1 | 2.67 | –
Cc1cc(=O)oc(C)c1C(=O)NC1CC(C)(C)NC(C)(C)C1 | 3.1 | –
COc1ccc(C)cc1N(CC(=O)N1CCC(C)CC1)S(=O)(=O)c1ccc(C)cc1 | -7.97 | –
